According to the supplement of paper PMC10849652:
Targets with a hit are over-represented here; the source holds about 7,900 in all. About 0.6% of all pairs of compound and target were hits.

Legend:
Experiment in all cases: log2 fold change, soluble protein after heating vs DMSO (PISA); higher = thermal stabilisation; K562 cells, 10 uM, 30 min; active = over 0.2 and 3.5 SD of the protein, either way, in both replicates (recomputed)
[1] = compound: NC(=O)Nc1cc(-c2cccc(F)c2)sc1C(=O)N[C@H]1CCCNC1
Summary of the method: (§1)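 For each measurement, 10 μM compound was applied for 30 min to K562 cells at 2×10^6 cells/mL. Aliquots were heated for 3 min across 48°C-58°C, pooled, and extracted in PBS with 0.5% NP-40 at 4°C; the supernatant after 21,000xg for 90 min was soluble protein. This was quantified by TMTpro 16plex LC-MS/MS with channel sums equalised, and thermal stability was reported relative to control samples from duplicates, on a log2 fold-change scale.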

[2] = compound: NC(=O)c1cnc(N[C@@H]2CCCC[C@@H]2N)nc1Nc1cccc(-n2nccn2)c1
Summary of the method: as §1

[3] = compound: NC1(c2ccc(-c3nc4ccn5c(=O)[nH]nc5c4cc3-c3ccccc3)cc2)CCC1
Summary of the method: as §1

[4] = compound: NCC(=O)Nc1ccc(-n2nc(C(F)(F)F)cc2-c2ccc3c(ccc4ccccc43)c2)cc1
Summary of the method: as §1

entinostat = compound: Nc1ccccc1NC(=O)c1ccc(CNC(=O)OCc2cccnc2)cc1 [entinostat]
Summary of the method: as §1

vorinostat = compound: O=C(CCCCCCC(=O)Nc1ccccc1)NO [vorinostat]
Summary of the method: as §1

citarinostat = compound: O=C(CCCCCCNC(=O)c1cnc(N(c2ccccc2)c2ccccc2Cl)nc1)NO [citarinostat]
Summary of the method: as §1

silmitasertib = compound: O=C(O)c1ccc2c(c1)nc(Nc1cccc(Cl)c1)c1ccncc12 [silmitasertib]
Summary of the method: as §1

[5] = compound: O=C1NC(=O)C(c2cnc3ccccn23)=C1c1cn2c3c(cc(F)cc13)CN(C(=O)N1CCCCC1)CC2
Summary of the method: as §1

[6] = compound: c1cc(OCCN2CCCCC2)cc(-c2n[nH]c3ccc(-c4nnc[nH]4)cc23)c1
Summary of the method: as §1

Measured: log2 fold change

NSMCE2 (UniProt Q96MF7)
inactive: [1] 0.065 | [2] -0.027 | [3] -0.008 | [4] -0.046 | entinostat -0.115 | vorinostat 0.128 | citarinostat -0.04 | silmitasertib 0.055 | [5] -0.068 | [6] -0.069

NMRAL1 (UniProt Q9HBL8)
active: [2] 1.06
inactive: [1] 0.391 | [3] 0.717 | [4] -0.16 | entinostat -0.052 | vorinostat -0.139 | citarinostat -0.151 | silmitasertib 0.018 | [5] -0.005 | [6] 0.374

NUDT1 (UniProt P36639)
active: [3] 1.01
inactive: [1] 0.159 | [2] 0.145 | [4] -0.129 | entinostat -0.026 | vorinostat 0.033 | citarinostat -0.073 | silmitasertib -0.091 | [5] 0.791 | [6] 0.572

NUP98 (UniProt P52948)
Sequence of UniProt P52948 (P52948 whole entry, looked up): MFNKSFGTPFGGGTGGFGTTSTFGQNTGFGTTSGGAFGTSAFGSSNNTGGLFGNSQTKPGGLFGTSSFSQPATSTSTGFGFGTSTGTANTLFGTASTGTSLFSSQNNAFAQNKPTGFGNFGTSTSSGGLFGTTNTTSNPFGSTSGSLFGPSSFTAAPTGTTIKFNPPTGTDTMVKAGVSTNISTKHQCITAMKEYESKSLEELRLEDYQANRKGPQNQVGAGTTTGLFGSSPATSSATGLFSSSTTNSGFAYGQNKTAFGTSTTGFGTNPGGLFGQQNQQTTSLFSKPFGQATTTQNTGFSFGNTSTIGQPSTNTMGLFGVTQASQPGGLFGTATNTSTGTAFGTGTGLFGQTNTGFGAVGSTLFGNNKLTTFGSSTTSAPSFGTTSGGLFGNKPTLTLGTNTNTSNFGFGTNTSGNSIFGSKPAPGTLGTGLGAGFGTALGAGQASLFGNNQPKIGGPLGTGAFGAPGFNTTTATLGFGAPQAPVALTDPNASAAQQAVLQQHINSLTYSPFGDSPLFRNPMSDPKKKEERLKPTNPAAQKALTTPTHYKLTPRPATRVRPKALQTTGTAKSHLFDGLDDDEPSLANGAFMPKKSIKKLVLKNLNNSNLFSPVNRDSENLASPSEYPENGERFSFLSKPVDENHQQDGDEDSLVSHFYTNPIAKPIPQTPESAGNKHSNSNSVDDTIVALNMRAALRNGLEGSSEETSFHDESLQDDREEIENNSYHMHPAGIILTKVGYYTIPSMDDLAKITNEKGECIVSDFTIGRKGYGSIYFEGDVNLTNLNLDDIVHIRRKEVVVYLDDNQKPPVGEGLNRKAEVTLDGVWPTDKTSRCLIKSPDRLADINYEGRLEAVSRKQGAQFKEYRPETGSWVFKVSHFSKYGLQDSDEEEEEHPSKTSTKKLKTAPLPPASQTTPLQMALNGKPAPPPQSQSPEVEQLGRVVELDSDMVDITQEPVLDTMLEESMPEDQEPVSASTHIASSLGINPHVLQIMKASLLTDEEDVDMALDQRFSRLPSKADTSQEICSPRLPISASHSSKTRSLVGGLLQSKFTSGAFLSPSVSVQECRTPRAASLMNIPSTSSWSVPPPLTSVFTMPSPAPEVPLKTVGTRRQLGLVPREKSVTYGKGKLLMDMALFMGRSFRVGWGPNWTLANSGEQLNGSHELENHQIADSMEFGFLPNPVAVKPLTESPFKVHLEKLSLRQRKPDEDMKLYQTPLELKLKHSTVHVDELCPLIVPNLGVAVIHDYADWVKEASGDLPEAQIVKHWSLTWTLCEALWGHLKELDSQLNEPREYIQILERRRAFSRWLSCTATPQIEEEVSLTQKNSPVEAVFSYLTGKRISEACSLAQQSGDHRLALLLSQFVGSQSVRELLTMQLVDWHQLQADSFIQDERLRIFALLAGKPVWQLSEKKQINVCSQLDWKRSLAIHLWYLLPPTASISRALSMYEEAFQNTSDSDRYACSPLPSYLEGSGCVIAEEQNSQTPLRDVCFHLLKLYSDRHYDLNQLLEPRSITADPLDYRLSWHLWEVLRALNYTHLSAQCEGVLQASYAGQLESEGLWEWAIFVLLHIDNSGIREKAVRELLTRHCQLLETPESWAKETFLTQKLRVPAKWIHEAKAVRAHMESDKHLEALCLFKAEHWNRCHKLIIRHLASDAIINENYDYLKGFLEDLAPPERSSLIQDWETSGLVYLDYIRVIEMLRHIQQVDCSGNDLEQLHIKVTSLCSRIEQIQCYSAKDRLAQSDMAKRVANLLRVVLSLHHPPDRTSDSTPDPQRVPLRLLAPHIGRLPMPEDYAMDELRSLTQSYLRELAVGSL
inactive: [1] 0.018 | [2] -0.086 | [3] -0.025 | [4] -0.076 | entinostat 0 | vorinostat 0.052 | citarinostat 0.028 | silmitasertib 0.072 | [5] 0.001 | [6] -0.073

MRPS24 (UniProt Q96EL2)
inactive: [1] -0.015 | [2] -0.016 | [3] -0.021 | [4] -0.086 | entinostat 0.001 | vorinostat 0.04 | citarinostat -0.053 | silmitasertib -0.096 | [5] -0.074 | [6] -0.105

NOL7 (UniProt Q9UMY1)
Sequence of UniProt Q9UMY1 (Q9UMY1 whole entry, looked up): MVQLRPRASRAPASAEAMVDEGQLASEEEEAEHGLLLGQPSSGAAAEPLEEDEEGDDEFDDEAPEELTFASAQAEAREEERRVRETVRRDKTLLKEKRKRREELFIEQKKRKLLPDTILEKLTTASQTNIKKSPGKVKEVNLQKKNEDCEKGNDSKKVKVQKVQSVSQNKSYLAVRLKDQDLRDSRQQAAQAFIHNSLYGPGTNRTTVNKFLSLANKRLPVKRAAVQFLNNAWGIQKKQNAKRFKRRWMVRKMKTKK
inactive: [1] 0.107 | [2] 0.131 | [3] 0.316 | [4] 0.177 | entinostat -0.079 | vorinostat -0.042 | citarinostat -0.101 | silmitasertib 0.166 | [5] 0.121 | [6] -0.218

NDUFB7 (UniProt P17568)
Sequence of UniProt P17568 (P17568 whole entry, looked up): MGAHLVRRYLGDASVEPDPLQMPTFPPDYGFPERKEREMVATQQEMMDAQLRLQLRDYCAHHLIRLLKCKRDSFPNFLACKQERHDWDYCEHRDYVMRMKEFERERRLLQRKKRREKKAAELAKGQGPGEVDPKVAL
inactive: [1] 0.039 | [2] -0.015 | [3] -0.02 | [4] 0.055 | entinostat -0.013 | vorinostat -0.037 | citarinostat 0.029 | silmitasertib 0 | [5] -0.094 | [6] 0.009

NFATC2 (UniProt Q13469)
inactive: [1] -0.076 | [2] -0.203 | [3] -0.064 | [4] -0.075 | entinostat 0.147 | vorinostat -0.011 | citarinostat 0.101 | silmitasertib -0.078 | [5] -0.062 | [6] -0.258

NDUFA12 (UniProt Q9UI09)
inactive: [1] -0.018 | [2] -0.038 | [3] -0.227 | [4] -0.061 | entinostat 0.04 | vorinostat 0.077 | citarinostat 0.07 | silmitasertib -0.052 | [5] 0.004 | [6] -0.033

NDUFA7 (UniProt O95182)
inactive: [1] 0.019 | [2] 0.005 | [3] -0.108 | [4] -0.059 | entinostat 0 | vorinostat 0.012 | citarinostat 0.008 | silmitasertib -0.037 | [5] -0.047 | [6] -0.039

NR2C2 isoform 2 (UniProt P49116)
inactive: [1] -0.056 | [2] -0.036 | [3] -0.211 | [4] -0.104 | entinostat -0.02 | vorinostat -0.116 | citarinostat -0.022 | silmitasertib 0.074 | [5] 0.03 | [6] -0.04

MUL1 (UniProt Q969V5)
inactive: [1] -0.029 | [2] -0.041 | [4] -0.024 | entinostat -0.007 | vorinostat 0.086 | citarinostat -0.002 | silmitasertib -0.018 | [5] -0.021 | [6] -0.049
active: [3] 0.648

NME7 (UniProt Q9Y5B8)
Sequence of UniProt Q9Y5B8 (Q9Y5B8 whole entry, looked up): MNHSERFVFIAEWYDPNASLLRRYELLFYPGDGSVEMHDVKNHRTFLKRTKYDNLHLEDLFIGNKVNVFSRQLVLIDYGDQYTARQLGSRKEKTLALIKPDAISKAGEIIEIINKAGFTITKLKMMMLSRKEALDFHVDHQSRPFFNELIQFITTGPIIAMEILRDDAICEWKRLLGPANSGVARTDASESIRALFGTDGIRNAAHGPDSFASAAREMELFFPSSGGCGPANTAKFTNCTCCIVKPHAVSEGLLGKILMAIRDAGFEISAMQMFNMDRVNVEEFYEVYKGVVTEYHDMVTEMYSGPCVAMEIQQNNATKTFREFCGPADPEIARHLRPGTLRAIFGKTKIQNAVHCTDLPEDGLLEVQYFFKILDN
inactive: [1] 0.159 | [2] -0.13 | [3] -0.184 | [4] 0.057 | entinostat 0.159 | vorinostat 0.145 | citarinostat 0.03 | silmitasertib 0.071 | [5] 0.05 | [6] 0.186

NA, A0A0B4J2A0
inactive: [1] -0.025 | [2] 0.029 | [3] -0.061 | [4] 0.031 | entinostat 0.029 | vorinostat 0.05 | citarinostat 0.029 | silmitasertib 0.017 | [5] -0.059 | [6] -0.012

OTUD6B (UniProt Q8N6M0)
inactive: [1] -0.122 | [2] -0.121 | [3] -0.167 | [4] -0.064 | entinostat 0.022 | vorinostat 0.215 | citarinostat -0.013 | silmitasertib 0.059 | [5] -0.065 | [6] -0.053

MND1 (UniProt Q9BWT6)
inactive: [1] -0.024 | [2] -0.012 | [3] -0.118 | [4] -0.119 | entinostat 0.041 | vorinostat -0.11 | citarinostat -0.033 | silmitasertib -0.014 | [5] -0.042 | [6] -0.146

NNT (UniProt Q13423)
inactive: [1] -0.007 | [2] -0.037 | [3] -0.062 | [4] -0.029 | entinostat 0.006 | vorinostat 0.025 | citarinostat 0.018 | silmitasertib -0.027 | [5] -0.041 | [6] 0.024

NUDCD2 (UniProt Q8WVJ2)
Sequence of UniProt Q8WVJ2 (Q8WVJ2 whole entry, looked up): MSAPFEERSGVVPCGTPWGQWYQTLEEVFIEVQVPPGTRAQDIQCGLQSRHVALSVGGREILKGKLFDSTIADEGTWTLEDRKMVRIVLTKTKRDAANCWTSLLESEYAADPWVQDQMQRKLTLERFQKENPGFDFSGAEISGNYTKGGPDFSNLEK
inactive: [1] -0.108 | [2] -0.099 | [3] -0.056 | [4] -0.172 | entinostat 0.028 | vorinostat 0.147 | citarinostat 0.007 | silmitasertib 0.063 | [5] -0.183 | [6] -0.044

MRPL50 (UniProt Q8N5N7)
inactive: [1] 0.024 | [2] 0.154 | [3] 0.035 | [4] 0.074 | entinostat 0.059 | vorinostat -0.102 | citarinostat 0.051 | silmitasertib 0.006 | [5] -0.078 | [6] -0.078

NOL11 (UniProt Q9H8H0)
Sequence of UniProt Q9H8H0 (Q9H8H0 whole entry, looked up): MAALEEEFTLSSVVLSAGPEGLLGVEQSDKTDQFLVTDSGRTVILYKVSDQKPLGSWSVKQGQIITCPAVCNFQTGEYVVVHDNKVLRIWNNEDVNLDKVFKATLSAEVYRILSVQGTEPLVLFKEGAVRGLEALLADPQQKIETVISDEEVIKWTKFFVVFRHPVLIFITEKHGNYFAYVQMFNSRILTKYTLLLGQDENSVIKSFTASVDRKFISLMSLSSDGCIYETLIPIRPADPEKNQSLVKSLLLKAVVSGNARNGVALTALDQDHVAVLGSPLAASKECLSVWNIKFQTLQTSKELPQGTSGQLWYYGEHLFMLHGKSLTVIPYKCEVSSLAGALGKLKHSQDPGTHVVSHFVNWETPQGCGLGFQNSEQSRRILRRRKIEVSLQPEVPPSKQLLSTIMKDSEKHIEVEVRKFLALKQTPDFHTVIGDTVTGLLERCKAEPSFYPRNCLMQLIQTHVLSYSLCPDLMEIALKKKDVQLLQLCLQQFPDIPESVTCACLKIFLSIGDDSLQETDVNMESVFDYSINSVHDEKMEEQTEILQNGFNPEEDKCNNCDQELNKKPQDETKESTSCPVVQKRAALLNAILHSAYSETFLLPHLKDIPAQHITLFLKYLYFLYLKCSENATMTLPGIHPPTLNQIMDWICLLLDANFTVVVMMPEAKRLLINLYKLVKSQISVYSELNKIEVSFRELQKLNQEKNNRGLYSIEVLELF
inactive: [1] 0.042 | [2] 0.055 | [3] 0.041 | [4] 0.038 | entinostat -0.019 | vorinostat -0.013 | citarinostat 0.035 | silmitasertib 0.068 | [5] 0.02 | [6] -0.041

MSL1 (UniProt Q68DK7)
Sequence of UniProt Q68DK7 (Q68DK7 whole entry, looked up): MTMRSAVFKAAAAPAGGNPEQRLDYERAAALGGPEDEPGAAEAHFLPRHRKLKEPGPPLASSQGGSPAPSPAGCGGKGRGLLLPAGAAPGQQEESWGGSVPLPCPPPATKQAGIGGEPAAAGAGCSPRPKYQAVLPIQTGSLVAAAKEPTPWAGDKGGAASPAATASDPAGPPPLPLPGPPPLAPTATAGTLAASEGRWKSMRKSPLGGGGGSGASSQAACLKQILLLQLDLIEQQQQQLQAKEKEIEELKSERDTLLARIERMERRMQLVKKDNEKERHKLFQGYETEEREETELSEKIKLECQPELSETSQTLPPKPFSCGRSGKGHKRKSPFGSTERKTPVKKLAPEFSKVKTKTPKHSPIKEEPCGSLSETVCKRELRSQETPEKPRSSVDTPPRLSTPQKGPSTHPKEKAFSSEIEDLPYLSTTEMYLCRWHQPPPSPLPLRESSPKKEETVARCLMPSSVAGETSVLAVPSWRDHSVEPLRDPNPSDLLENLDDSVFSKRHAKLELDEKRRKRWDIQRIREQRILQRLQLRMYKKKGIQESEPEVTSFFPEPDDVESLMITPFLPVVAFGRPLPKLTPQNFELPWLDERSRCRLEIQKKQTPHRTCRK
inactive: [1] -0.032 | [2] -0.085 | [3] -0.024 | [4] -0.036 | entinostat 0.016 | vorinostat 0.104 | citarinostat 0.047 | silmitasertib -0.152 | [5] -0.153 | [6] 0.017

MRPS31 (UniProt Q92665)
inactive: [1] -0.001 | [2] 0.03 | [3] -0.05 | [4] 0 | entinostat -0.011 | vorinostat -0.039 | citarinostat 0.008 | silmitasertib -0.012 | [5] -0.036 | [6] -0.083

MRPL34 (UniProt Q9BQ48)
inactive: [1] 0.02 | [2] 0.018 | [3] 0.045 | [4] 0.095 | entinostat -0.041 | vorinostat 0.035 | citarinostat 0.004 | silmitasertib 0.053 | [5] 0.09 | [6] -0.175

OSTM1 (UniProt Q86WC4)
inactive: [1] -0.035 | [2] -0.029 | [4] 0.003 | entinostat 0.006 | vorinostat 0.072 | citarinostat 0.064 | silmitasertib 0.034 | [5] -0.037 | [6] -0.037
active: [3] -0.319

NDUFB10 (UniProt O96000)
inactive: [1] -0.062 | [2] -0.06 | [3] -0.054 | [4] -0.022 | entinostat -0.034 | vorinostat -0.053 | citarinostat 0.031 | silmitasertib 0.021 | [5] -0.018 | [6] -0.006

NDUFB1 (UniProt O75438)
inactive: [1] 0.053 | [2] -0.114 | [3] -0.007 | [4] -0.134 | entinostat 0.055 | vorinostat 0.108 | citarinostat -0.026 | silmitasertib -0.014 | [5] -0.124 | [6] 0.012

NDUFS7 (UniProt O75251)
inactive: [1] -0.025 | [2] -0.079 | [3] -0.113 | [4] -0.057 | entinostat -0.011 | vorinostat 0.103 | citarinostat 0.013 | silmitasertib -0.003 | [5] -0.066 | [6] -0.027

MKNK1 (UniProt Q9BUB5)
inactive: [1] 0.226 | [2] -0.157 | [3] -0.158 | [4] -0.059 | entinostat -0.026 | vorinostat -0.025 | citarinostat 0.025 | silmitasertib 0.012 | [5] 0.019 | [6] -0.042

NCOA7 (UniProt Q8NI08)
Sequence of UniProt Q8NI08 (Q8NI08 whole entry, looked up): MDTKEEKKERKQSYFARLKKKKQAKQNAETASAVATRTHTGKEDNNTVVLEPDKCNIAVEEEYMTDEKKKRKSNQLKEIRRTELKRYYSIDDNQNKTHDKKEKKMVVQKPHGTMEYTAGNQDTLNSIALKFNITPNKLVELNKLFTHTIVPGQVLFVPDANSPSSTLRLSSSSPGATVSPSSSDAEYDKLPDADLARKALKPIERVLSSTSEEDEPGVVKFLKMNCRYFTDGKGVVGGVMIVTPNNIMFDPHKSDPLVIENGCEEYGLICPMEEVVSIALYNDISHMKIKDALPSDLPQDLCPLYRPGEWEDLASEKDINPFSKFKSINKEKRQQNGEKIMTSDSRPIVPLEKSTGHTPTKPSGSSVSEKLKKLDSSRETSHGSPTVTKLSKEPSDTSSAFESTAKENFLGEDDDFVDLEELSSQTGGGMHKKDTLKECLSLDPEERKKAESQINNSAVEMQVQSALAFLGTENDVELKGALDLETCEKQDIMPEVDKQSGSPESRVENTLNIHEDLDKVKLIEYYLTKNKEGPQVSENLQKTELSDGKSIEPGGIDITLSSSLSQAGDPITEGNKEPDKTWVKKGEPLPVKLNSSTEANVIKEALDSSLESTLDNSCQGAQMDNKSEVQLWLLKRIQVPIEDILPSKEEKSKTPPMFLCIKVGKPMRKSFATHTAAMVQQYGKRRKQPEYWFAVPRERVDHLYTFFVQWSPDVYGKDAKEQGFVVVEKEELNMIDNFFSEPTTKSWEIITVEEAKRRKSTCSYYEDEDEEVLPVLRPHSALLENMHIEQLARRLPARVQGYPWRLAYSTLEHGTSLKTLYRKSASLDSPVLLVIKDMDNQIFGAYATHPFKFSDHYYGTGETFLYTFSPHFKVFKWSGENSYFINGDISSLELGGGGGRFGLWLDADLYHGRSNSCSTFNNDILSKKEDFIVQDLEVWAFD
inactive: [1] -0.061 | [2] -0.036 | [3] -0.068 | [4] -0.033 | entinostat -0.067 | vorinostat 0.026 | citarinostat -0.001 | silmitasertib 0.022 | [5] -0.093 | [6] -0.005
